Source: PubChem BioAssay (Tox21)
Several values for one entry are separate records, joined by “and”; a condition that tells them apart may be missing. Identical values can stand only once. Results filed as inconclusive are left out. A call without a number means that no potency is given here. Some structures have more than one record in an assay (separate samples or runs), and their calls can disagree. Activity calls are given as the source filed them. Calls follow the shape of the dose curve; as a rule, active = well fitted curve in the direction sought with a large enough effect in the repeat runs; inconclusive = weak or mixed curves; inactive = no such curve, though single readings can be large; an effect the other way counts as inactive or inconclusive.

Columns and labels:
[1] = target: Cytochrome P450 2D6 (Homo sapiens) (UniProt P10635); assay: Cytochrome P450 Family 2 Subfamily D Member 6 (CYP2D6) small molecule antagonists: luciferase reporter qHTS assay (AID 1671196); also: nearly all actives have a fitted effect of over 50% in size; also: potency is read from the fitted curve at half-maximal effect
In short: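 Quantitative HTS of Tox21 chemicals against CYP2D6 using a luminescent proluciferin substrate. After NADPH addition, 1 h room-temperature reaction; luminescence recorded 20 min post detection reagent.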

[2] = target: Cytochrome P450 2C19 (Homo sapiens) (UniProt P33261); assay: Cytochrome P450 Family 2 Subfamily C Member 19 (CYP2C19) small molecule antagonists: luciferase reporter qHTS assay (AID 1671197); also: nearly all actives have a fitted effect of over 65% in size; also: potency is read from the fitted curve at half-maximal effect
In short: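 Luminescent readout of CYP2C19 activity: luciferin product detected 20 min after adding detection reagent. Before that, compound and enzyme-substrate mix preincubated 10 min at room temperature; NADPH-regenerating system started a 1 h, 37C reaction. Ketoconazole as positive control.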

[3] = target: Cytochrome P450 2C9 (Homo sapiens) (UniProt P11712); assay: Cytochrome P450 Family 2 Subfamily C Member 9 (CYP2C9) small molecule antagonists: luciferase reporter qHTS assay (AID 1671198); also: nearly all actives have a fitted effect of over 50% in size; also: potency is read from the fitted curve at half-maximal effect
In short: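 Enzyme-substrate mix preincubated with compound 10 min at room temperature; reaction started with NADPH regeneration solution, 1 h 37C. Luminescent luciferin product read after 20 min detection reagent.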

[4] = target: Cytochrome P450 1A2 (Homo sapiens) (UniProt P05177); assay: Cytochrome P450 Family 1 Subfamily A Member 2 (CYP1A2) small molecule antagonists: luciferase reporter qHTS assay (AID 1671199); also: nearly all actives have a fitted effect of over 50% in size; also: potency is read from the fitted curve at half-maximal effect
In short: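 Quantitative high-throughput format using the P450-Glo CYP1A2 system. Reaction initiated by NADPH regeneration solution, 1 h at room temperature, then stopped with detection reagent; luminescence measured 20 min later.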

[5] = target: Cytochrome P450 3A4 (Homo sapiens) (UniProt P08684); assay: Cytochrome P450 Family 3 Subfamily A Member 4 (CYP3A4) small molecule antagonists: luciferase reporter qHTS assay (AID 1671201); also: nearly all actives have a fitted effect of over 50% in size; also: potency is read from the fitted curve at half-maximal effect
In short: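 P450-Glo CYP3A4 luminescent assay: compounds preincubated 10 min at room temperature with enzyme and proluciferin substrate, NADPH regeneration added, 1 h room-temperature reaction, stopped with luciferin detection reagent; luminescence read after 20 min. Ketoconazole positive control.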

[6] = target: Voltage-gated inwardly rectifying potassium channel KCNH2 (Homo sapiens) (UniProt Q12809); assay: Human Ether-a-go-go-Related Gene (hERG) channel small molecule antagonists: fluorescence cell-based qHTS assay (AID 1671200)
In short: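 hERG-U2OS cells plated overnight at 37 C, loaded with FluxOR II dye 1 h at RT in dark; after 10 min, thallium stimulus added. Fluorescence (480/540 nm) read kinetically for 2 min at 1 s intervals.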

Cytochrome P450 2C9 (Homo sapiens), sequence (P11712 whole entry, looked up): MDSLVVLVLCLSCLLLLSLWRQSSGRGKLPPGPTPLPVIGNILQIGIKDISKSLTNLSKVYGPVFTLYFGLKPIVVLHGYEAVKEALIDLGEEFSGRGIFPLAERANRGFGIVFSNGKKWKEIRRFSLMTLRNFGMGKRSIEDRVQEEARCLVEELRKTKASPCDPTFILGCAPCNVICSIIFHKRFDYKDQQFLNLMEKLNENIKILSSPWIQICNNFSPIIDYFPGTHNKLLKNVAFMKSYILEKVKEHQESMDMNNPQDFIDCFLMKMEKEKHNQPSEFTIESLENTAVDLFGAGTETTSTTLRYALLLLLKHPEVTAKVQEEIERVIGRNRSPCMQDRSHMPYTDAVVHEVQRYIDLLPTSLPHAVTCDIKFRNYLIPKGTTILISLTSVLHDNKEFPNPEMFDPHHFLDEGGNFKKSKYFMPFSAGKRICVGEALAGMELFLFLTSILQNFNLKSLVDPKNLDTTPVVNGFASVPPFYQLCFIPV
Cytochrome P450 2C19 (Homo sapiens), sequence (P33261 whole entry, looked up): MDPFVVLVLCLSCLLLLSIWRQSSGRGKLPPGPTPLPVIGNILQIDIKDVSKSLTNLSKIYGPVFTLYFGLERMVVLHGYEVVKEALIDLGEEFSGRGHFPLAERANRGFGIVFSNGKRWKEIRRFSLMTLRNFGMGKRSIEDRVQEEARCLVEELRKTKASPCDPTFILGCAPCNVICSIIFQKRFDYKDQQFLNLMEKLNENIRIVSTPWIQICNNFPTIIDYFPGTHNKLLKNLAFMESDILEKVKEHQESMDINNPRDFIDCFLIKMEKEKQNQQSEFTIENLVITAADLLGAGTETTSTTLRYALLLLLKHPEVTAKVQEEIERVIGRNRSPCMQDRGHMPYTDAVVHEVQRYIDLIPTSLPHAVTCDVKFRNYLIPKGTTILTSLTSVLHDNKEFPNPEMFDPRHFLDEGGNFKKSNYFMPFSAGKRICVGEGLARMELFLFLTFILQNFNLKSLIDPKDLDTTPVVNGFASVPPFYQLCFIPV
Voltage-gated inwardly rectifying potassium channel KCNH2 (Homo sapiens), sequence (Q12809 whole entry, looked up): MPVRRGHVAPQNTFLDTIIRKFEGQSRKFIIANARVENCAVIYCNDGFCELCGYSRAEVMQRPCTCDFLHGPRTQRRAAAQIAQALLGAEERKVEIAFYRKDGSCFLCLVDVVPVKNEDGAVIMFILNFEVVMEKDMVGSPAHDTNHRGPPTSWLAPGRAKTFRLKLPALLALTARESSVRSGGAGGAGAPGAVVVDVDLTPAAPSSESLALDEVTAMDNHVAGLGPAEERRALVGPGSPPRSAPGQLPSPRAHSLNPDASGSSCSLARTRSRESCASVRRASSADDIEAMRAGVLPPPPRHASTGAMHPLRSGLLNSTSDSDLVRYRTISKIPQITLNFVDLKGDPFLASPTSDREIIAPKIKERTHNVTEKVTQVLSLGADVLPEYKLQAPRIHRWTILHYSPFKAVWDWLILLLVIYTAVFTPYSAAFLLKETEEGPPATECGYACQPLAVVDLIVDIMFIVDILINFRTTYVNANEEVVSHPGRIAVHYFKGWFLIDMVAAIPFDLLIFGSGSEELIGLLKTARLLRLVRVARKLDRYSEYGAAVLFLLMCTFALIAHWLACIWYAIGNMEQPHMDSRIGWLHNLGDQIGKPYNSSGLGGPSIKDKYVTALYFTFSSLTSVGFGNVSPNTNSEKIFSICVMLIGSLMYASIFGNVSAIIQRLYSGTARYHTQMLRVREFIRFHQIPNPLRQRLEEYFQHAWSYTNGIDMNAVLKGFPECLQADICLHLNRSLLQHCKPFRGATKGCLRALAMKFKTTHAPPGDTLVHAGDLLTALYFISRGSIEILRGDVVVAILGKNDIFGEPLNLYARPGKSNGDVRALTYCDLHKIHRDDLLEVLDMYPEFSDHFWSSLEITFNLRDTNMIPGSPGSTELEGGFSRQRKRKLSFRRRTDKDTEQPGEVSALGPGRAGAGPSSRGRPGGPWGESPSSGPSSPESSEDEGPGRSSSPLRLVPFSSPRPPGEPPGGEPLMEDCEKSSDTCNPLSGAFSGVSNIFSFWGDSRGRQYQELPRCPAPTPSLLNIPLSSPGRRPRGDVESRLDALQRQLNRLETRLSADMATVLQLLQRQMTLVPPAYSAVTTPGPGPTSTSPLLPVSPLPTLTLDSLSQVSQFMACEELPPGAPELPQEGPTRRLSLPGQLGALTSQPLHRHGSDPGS
Cytochrome P450 1A2 (Homo sapiens), sequence (P05177 whole entry, looked up): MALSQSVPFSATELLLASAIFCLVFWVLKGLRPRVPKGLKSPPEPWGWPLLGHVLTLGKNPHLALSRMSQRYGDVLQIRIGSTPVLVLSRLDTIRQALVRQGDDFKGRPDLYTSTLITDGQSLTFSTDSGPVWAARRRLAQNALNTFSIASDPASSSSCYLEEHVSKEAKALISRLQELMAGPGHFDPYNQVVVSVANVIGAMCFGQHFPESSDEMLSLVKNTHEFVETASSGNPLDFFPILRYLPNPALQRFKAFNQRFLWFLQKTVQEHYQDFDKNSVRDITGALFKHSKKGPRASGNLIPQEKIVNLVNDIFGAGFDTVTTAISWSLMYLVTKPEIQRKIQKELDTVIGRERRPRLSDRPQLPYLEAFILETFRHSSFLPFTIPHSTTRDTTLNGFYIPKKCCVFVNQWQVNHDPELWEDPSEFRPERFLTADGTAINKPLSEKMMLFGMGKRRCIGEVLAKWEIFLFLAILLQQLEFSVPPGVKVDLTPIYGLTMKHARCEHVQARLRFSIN
Cytochrome P450 2D6 (Homo sapiens), sequence (P10635 whole entry, looked up): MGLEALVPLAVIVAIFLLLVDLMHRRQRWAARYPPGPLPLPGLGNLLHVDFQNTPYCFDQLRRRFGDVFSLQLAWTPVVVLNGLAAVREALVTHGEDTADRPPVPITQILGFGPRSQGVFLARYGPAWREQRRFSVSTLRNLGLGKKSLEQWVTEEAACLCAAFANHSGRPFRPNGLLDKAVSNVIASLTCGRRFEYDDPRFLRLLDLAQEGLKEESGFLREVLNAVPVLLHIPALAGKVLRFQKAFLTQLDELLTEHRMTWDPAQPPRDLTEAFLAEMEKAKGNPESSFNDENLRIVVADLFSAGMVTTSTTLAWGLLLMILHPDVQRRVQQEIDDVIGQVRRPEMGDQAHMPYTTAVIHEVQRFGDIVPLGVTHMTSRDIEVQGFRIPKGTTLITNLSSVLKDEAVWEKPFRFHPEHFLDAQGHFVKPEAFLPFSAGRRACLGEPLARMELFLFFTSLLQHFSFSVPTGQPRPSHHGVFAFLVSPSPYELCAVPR
Cytochrome P450 3A4 (Homo sapiens), sequence (P08684 whole entry, looked up): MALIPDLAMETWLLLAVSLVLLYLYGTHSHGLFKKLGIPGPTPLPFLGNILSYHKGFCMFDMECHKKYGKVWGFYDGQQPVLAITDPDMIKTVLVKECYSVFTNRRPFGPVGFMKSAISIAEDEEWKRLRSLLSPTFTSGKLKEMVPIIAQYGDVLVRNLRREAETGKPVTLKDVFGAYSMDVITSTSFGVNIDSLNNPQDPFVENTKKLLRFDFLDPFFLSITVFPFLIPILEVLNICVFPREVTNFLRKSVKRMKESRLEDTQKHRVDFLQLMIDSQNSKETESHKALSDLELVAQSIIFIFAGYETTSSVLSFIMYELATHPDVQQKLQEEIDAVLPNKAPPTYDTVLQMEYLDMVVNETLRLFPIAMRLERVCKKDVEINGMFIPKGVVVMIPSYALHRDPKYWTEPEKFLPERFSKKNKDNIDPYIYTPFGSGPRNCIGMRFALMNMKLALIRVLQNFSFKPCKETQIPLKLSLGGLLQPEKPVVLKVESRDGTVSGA

SMILES | Potency [1] | Potency [2] | Potency [3] | Potency [4] | Potency [5] | Potency [6]
C=C(C)C(=O)OCCC[Si](OC)(OC)OC | 62.6 µM (active) and inactive | 22.2 µM (active) | 15.7 µM (active) | inactive | 3.14 µM (active) and 63.3 µM (active) | 
CC(C)(N=C=O)c1cccc(C(C)(C)N=C=O)c1 | 35.3 µM (active) | 79.1 µM (active) and inactive | inactive | inactive | 2.81 µM (active) and 7.96 µM (active) | inactive
COCC(=O)O | inactive | 73 µM (active) and inactive | inactive | inactive | inactive | 
Nc1c(S(=O)(=O)O)cc(Br)c2c1C(=O)c1ccccc1C2=O | inactive | inactive | 16.3 µM (active) and 7.96 µM (active) | 3.24 µM (active) and 2 µM (active) | inactive | inactive
NCc1cccc(CN)c1 | 580 nM (active) and 35.6 µM (active) | 36.6 µM (active) and 31.7 µM (active) | 36.6 µM (active) and 39.9 µM (active) | 35.6 µM (active) | 36.6 µM (active) and 2.83 µM (active) | inactive
CC[Si](OC(C)=O)(OC(C)=O)OC(C)=O | 35.6 µM (active) | 50.2 µM (active) and inactive | 71 µM (active) and inactive | inactive | 3.17 µM (active) and 35.6 µM (active) | inactive
Oc1c(Cl)cc(Cl)c(Cl)c1Cl | inactive | inactive | 39.1 µM (active) and 28.3 µM (active) | 62 µM (active) and 63.3 µM (active) | inactive | inactive
C=C(C)C(=O)OCC(CC)(COC(=O)C(=C)C)COC(=O)C(=C)C | 16.2 µM (active) | 3.62 µM (active) and 3.49 µM (active) | 14.4 µM (active) and 15.6 µM (active) | 32.2 µM (active) and 27.8 µM (active) | inactive | 
CC1=C(CC(=O)O)c2cc(F)ccc2/C1=C\c1ccc(S(C)=O)cc1 (stereo unspecified) | 35.6 µM (active) and 34.7 µM (active) | 7.96 µM (active) and 8.71 µM (active) | 50.2 µM (active) and inactive | 35.6 µM (active) | inactive | 
CC1COc2ccccc2N1C(=O)C(Cl)Cl (stereo unspecified) | 15.9 µM (active) and inactive | 7.09 µM (active) and 6.32 µM (active) | 15.9 µM (active) and 28.2 µM (active) | 79.5 µM (active) and inactive | inactive | 
O=[N+]([O-])c1cc(N(CCO)CCO)ccc1NCCO | 39.8 µM (active) and 31.7 µM (active) | 22.4 µM (active) and 39.9 µM (active) | 35.5 µM (active) and 39.9 µM (active) | 35.5 µM (active) and 35.6 µM (active) | 35.5 µM (active) and 39.9 µM (active) | 
O=C(c1ccc(O)cc1)c1ccc(O)cc1O | 36 µM (active) and 35.6 µM (active) | 32.1 µM (active) and inactive | inactive | 28.6 µM (active) and 35.6 µM (active) | 7.18 µM (active) and 22.4 µM (active) | 
CCCCCC/C=C/CCCCCCCC(=O)O | inactive | inactive | inactive | inactive | inactive | inactive
CCc1ccc(O)cc1 | inactive | 71.3 µM (active) and inactive | inactive | inactive | inactive | 
O=C1CCCCC1 | inactive | 74.6 µM (active) and inactive | inactive | inactive | inactive | inactive
OCC#CCO | inactive | 57.2 µM (active) and inactive | inactive | inactive | inactive | 
CC(=O)CCc1ccccc1 | inactive | 81 µM (active) and inactive | inactive | inactive | inactive | inactive
O=C(Oc1ccccc1)c1ccc(O)cc1 | inactive | 40.2 µM (active) and 22.4 µM (active) | 11.3 µM (active) and 25.2 µM (active) | 28.5 µM (active) and 35.6 µM (active) | inactive | 
O=C1O[C@H](CO)[C@@H](O)[C@H](O)[C@H]1O | inactive | inactive | inactive | inactive | inactive | inactive
Cc1ccc(C(=O)O)o1 | inactive | inactive | inactive | inactive | inactive | 
NC(=O)/N=N/C(N)=O | inactive | 3.18 µM (active) and 5.64 µM (active) | 4 µM (active) and 3.99 µM (active) | 17.9 µM (active) and 15.9 µM (active) | inactive | 
C=C(C)C(=O)OCCCCCCCCCCCC | inactive | inactive | inactive | inactive | inactive | inactive
O=S(=O)(O)c1cc(S(=O)(=O)O)c2c(N=Nc3ccccc3)c(O)ccc2c1 | inactive | 71.3 µM (active) and inactive | inactive | inactive | inactive | inactive
O=S(=O)(Oc1ccc(Cl)cc1Cl)c1ccccc1 | 64.4 µM (active) and 63.3 µM (active) | 811 nM (active) and 894 nM (active) | 40.6 µM (active) and 35.6 µM (active) | 2.28 µM (active) and 2.24 µM (active) | inactive | 
Clc1ccc(Cl)c(Cl)c1Cl | inactive | 49.7 µM (active) | inactive | inactive and 39.9 µM (active) | inactive | 
O=[N+]([O-])C(CO)(CO)CO | inactive | 69.9 µM (active) and inactive | 79.6 µM (active) | inactive | inactive | 

SMILES | Potency [1] | Potency [2] | Potency [3] | Potency [4] | Potency [5] | Potency [6]
CCCCCCCCCCCCN | 16 µM (active) and 2.24 µM (active) and 8.09 µM (active) | 4.02 µM (active) and 633 nM (active) and 2.56 µM (active) | 22.6 µM (active) and 6.33 µM (active) and 32.2 µM (active) | 16 µM (active) and 2.83 µM (active) and 9.08 µM (active) | inactive | 
S=c1nc[nH]c2nc[nH]c12 | inactive | 69.2 µM (active) and 30.9 µM (active) | 34.7 µM (active) | inactive | inactive | 
O=C(c1cc(O)c(O)c(O)c1)c1ccc(O)c(O)c1O | 31.6 µM (active) and inactive | 15.9 µM (active) and 31.7 µM (active) | 3.16 µM (active) and 50.2 µM (active) and inactive | 39.8 µM (active) and 39.9 µM (active) and inactive | inactive | inactive
CC1CC(OC(=O)c2ccccc2O)CC(C)(C)C1 (stereo unspecified) | inactive | inactive | inactive and 44.8 µM (active) | inactive and 27.5 µM (active) | inactive | 
COC(=O)c1ccccc1O | inactive | 35.7 µM (active) and inactive | inactive | 6.35 µM (active) | inactive | inactive
CC(C)(C)C1CCC(O)CC1 (stereo unspecified) | inactive | 32.2 µM (active) and inactive | inactive | 72 µM (active) and inactive | inactive | 
O=S(=O)(O)CCS | 31.3 µM (active) and inactive | inactive |  | inactive | inactive | 
Cn1c([N+](=O)[O-])cnc1COC(N)=O | inactive | inactive | inactive | inactive | inactive | 
Cc1cc(Cc2ccc(N)c(C)c2)ccc1N |  | 3.56 µM (active) and 5.03 µM (active) | 6.33 µM (active) and 25.2 µM (active) | 6.33 µM (active) and 14.2 µM (active) | 894 nM (active) and 2.52 µM (active) | 
O=C1N=C(O)CN1/N=C/c1ccc(-c2ccc([N+](=O)[O-])cc2)o1 |  |  |  |  |  | inactive
CC1Cc2ccccc2N1NC(=O)c1ccc(Cl)c(S(N)(=O)=O)c1 (stereo unspecified) |  | inactive | inactive | inactive |  | inactive
CC1=C(/C=C/C(C)=C/C=C/C(C)=C/CO)C(C)(C)CCC1 |  | 50.9 µM (active) and 37.5 µM (active) | 64.1 µM (active) and 37.5 µM (active) | 20.3 µM (active) | 18.1 µM (active) and 11.9 µM (active) | 
NCCc1ccc(O)c(O)c1 | 63.5 µM (active) and inactive | 71.2 µM (active) and inactive | inactive |  | inactive | inactive
CCCCCCC(C)(C)S | inactive | 22.6 µM (active) and inactive | 32 µM (active) and inactive |  | inactive | 
C[C@@H](O)[C@H]1C(=O)N2C(C(=O)O)=C(S[C@@H]3CN[C@H](C(=O)N(C)C)C3)[C@H](C)[C@H]12 | 17.4 µM (active) and inactive | inactive |  | 15.5 µM (active) and inactive | inactive | inactive
CC(C)n1c(/C=C/[C@@H](O)C[C@@H](O)CC(=O)O)c(-c2ccc(F)cc2)c2ccccc21 | inactive | inactive |  |  | inactive | inactive
CN(CCOc1ccc(CC2SC(=O)NC2=O)cc1)c1ccccn1 (stereo unspecified) |  | inactive | 62.9 µM (active) and inactive | inactive |  | 
Oc1ccc2ccccc2c1 |  |  |  |  |  | inactive
CNC[C@H](O)[C@@H](O)[C@H](O)[C@H](O)CO | inactive | inactive |  | inactive | inactive | inactive
CC(C)Cc1ccccc1 | inactive | inactive | inactive | inactive | inactive | 
Clc1cc(Cl)c(Cl)cc1Cl | inactive | inactive | inactive |  | inactive | 
Cc1ccc(N)c(S(=O)(=O)O)c1 | inactive | 71.9 µM (active) and inactive | 45.4 µM (active) |  | inactive | inactive
C/C=C(C)/C=C/C=C(C)C | inactive | 70.2 µM (active) and 79.6 µM (active) |  | 39.9 µM (active) | 31.3 µM (active) and 35.6 µM (active) | inactive
CC1(C)CC(N=C=O)CC(C)(CN=C=O)C1 (stereo unspecified) | 25.5 µM (active) and 39.9 µM (active) | 18.1 µM (active) and inactive |  | inactive | 4.05 µM (active) and 2 µM (active) | 
C=C1CC[C@H](O)CC1=C/C=C1\CCC[C@]2(C)[C@@H]([C@H](C)/C=C/[C@H](C)C(C)C)CC[C@@H]12 |  | 35.3 µM (active) and 25.2 µM (active) |  |  |  | 
